High-throughput results from PubChem.
Only a selection was taken, and hits are over-represented in it overall.
N370S GC mod: N370S glucocerebrosidase modulation, Gaucher chaperone candidate | Potency, µM (series often up to 59.4 µM), without a hit: at the top dose activity change, negative = inhibition, usual class: inhibitors | P04062 | 0.092% of 330,000 active | AID 2101 | N370S GC spleen homogenate, 4MU-glucoside fluorescence;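 further: potency means the concentration at half of the fitted maximal effect; 0% = full enzyme activity and -100% = no enzyme basal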
Glioma ERSR ind: inducers of ER stress response in human glioma cells. 0.02% of 420,000 active. AID 602332. Potency, µM, for the others: at the highest dose activation, most hits filed as activators. U87-MG GRP78 promoter luciferase reporter, 16 h; further: potency means the concentration at half of the fitted maximal effect; series mostly up to about 76 µM; % of control where 0% means no effect; nearly all actives have a fitted effect of over 35% in size
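Stably transfected U87-MG human glioma cells carrying a GRP78-based luminescent sensor were seeded at 1000 cells/well, pin-dosed with compounds and incubated 16 h. Luciferase reagent was then added, and end-point luminescence was read after 10 min at room temperature.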
CBFb RUNX1 block: inhibitors of human CBF-beta and RUNX1 interaction; 230,000 tested, under 10 active; AID 1477; Potency, µM (titrated, usually from 59.8 µM), for the others: top-dose activity, negative = inhibition, actives largely listed as inhibitors; AlphaScreen CBFb-His/RUNX1-biotin binding, biochemical; Q01196+Q13951; further: % of control where 0% means no effect
Target sequence (Q01196 whole entry, looked up): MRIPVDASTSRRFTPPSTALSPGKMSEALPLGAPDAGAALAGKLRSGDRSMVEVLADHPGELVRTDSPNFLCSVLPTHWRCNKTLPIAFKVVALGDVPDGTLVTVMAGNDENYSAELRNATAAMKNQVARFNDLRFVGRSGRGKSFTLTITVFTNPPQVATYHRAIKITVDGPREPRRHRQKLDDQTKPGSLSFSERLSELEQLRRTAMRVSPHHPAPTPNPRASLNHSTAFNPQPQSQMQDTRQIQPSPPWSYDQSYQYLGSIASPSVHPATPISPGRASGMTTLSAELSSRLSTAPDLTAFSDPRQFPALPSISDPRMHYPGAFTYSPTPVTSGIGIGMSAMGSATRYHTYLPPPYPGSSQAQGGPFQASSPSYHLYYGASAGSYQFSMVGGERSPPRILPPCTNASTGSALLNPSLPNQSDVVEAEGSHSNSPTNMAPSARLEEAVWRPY
Target sequence (Q13951 whole entry, looked up): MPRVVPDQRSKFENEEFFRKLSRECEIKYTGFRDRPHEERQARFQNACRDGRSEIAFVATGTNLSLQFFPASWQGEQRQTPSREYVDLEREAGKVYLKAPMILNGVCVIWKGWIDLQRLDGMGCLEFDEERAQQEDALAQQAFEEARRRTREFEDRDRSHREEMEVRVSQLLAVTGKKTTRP
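AlphaScreen binding: CBFb-His and RUNX1-biotin (30 nM each) preincubated 20 min, compound added for 15 min, then nickel and streptavidin beads for 90 min, all at room temperature. Disruption of the interaction by any mechanism counts as activity.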
Anesthetic bind: candidate novel general anesthetic via apoferritin binding. Potency, µM (titrated, usually from 77.5 µM), for the others: at the top dose activity change, negative = displacement, usual class: inhibitors. 0.074% of 350,000 active. AID 485281. apoferritin/1-aminoanthracene competitive binding, fluorescence. P02791; further: potency means the concentration at half of the fitted maximal effect; on the % scale 0 is the no-effect control and ±100 the full control effect; nearly all actives have a fitted effect of over 20% in size
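In PBS, apoferritin at 10 uM is loaded with 1-AMA from a 50% saturated solution. After 10 min of compound exposure at ambient temperature, reduced 535 nm fluorescence indicates probe displacement.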
Integrin act MD: activates integrin-mediated alleviation for muscular dystrophy | AID 624291 | 0.064% of 350,000 active | alpha7betagal myoblasts, beta-gal FDG fluorescence, 48 h | Potency, µM (series often up to 38.3 µM), inactives show at the top dose activation, usual class: activators;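 further: potency means the concentration at half of the fitted maximal effect; 100% = response of the positive control SU9516; nearly all actives have a fitted effect of over 60% in size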
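Alpha7betagal+/- myoblasts (passage 13) were plated 16-24 hr, then exposed to compounds (1:260 dilution of DMSO stock) for 48 hours at 37C. After MPER lysis, β-galactosidase reporter activity was read as FDG fluorescence (ex 480/em 540) after 30 minutes.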
ClpP mod: qHTS Assay for Activators of ClpP. ATP-dependent Clp protease proteolytic subunit (Bacillus subtilis (strain 168)), P80244. purified B. subtilis ClpP, FRET peptide cleavage, 20 min. Potency, µM (top dose mostly 57.5 µM), inactives show at the highest dose activity change, negative = active. 1.9% of 340,000 active. AID 651965, 2013; active means well fitted falling curve with a large enough effect; inconclusive means small, poorly fitted or top-dose-only effect; inactive means no such curve, though single readings can be large or run the other way; further: potency means the concentration at half of the fitted maximal effect; the source files actives as falling curves though it sought activators and does not explain the sign; nearly all actives have a fitted effect of over 65% in size
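FRET quenching reversal measured ClpP activation: 10 microg/mL B. subtilis ClpP at pH 8 with the FRET-FV decapeptide, read at 430 nm after 320 nm excitation. The 20-min minus 0-min signal was scaled between DMSO/no-enzyme wells and ADEP (5.8 microM final).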
* marks the source's active call; other numbers are inactive results; ? = inconclusive; / = not tested or not shown; [ ] = remark or other dose. Unless noted, the call rests on the fitted dose curve; in most records, active means well fitted curve in the direction sought with a large enough effect; inconclusive means small, poorly fitted or top-dose-only effect, or another doubt; inactive means no such curve, though single readings can be large; an effect the other way counts as inactive or inconclusive.

SMILES | N370S GC mod | Glioma ERSR ind | CBFb RUNX1 block | Anesthetic bind | Integrin act MD | ClpP mod
Cc1cccc(S(=O)(=O)c2c(N)n(-c3ccccc3)c3nc4ccccc4nc23)c1 | 25.3% | -5.3% | 10.4% | 4.3% | ? | 14.1µM*
O=C1CC(c2ccco2)Cc2[nH]c(=O)c(C(=O)Nc3ccccc3)cc21 (stereo not drawn) | / | -1.4% | / | / | / | -1.2%
COc1ccc(OC)c(NC(=O)c2c(NC(=O)CNCc3ccco3)sc3c2CCC3)c1 | 6.6%[2.35 µM] | -1.6% | -1.9% | -19.8% | -6.9% | 15.8µM*
Cc1ccccc1C(=O)N1CCc2c(cnc(C)c2CNC(=O)c2ccc3c(c2)OCO3)C1 | / | -3.7% | / | / | / | /
O=C(CC(Nc1ccccc1Cl)C(=O)O)c1ccccc1 (stereo not drawn) | -0.6% | -4.1% | -1.3% | -5.5% | -365.4% | -0.8%
Cc1ccc2nsnc2c1S(=O)(=O)Nc1cccc2cccnc12 | 8.0% | / | -26.2% | -21.6% | / | /
CC1=CC(c2ccccc2)n2nc(N3C(=O)c4ccccc4C3=O)nc2N1 (stereo not drawn) | 9.5% | -3.6% | 5.3% | 5.6% | 8.2% | 72.4%
COc1ccc(C(=O)OCC(N)=O)cc1[N+](=O)[O-] | 4.4% | -3.7% | 0.8% | -7.3% | -2.2% | 28.2µM*
Cc1nc([N+](=O)[O-])cn1CC(=O)c1ccc2c(c1)OCCCO2 | / | 0.9% | / | / | / | 2.2%
COc1ccc(N2CCN(C(=O)CSc3ncccc3-c3nc4ccccc4[nH]3)CC2)cc1 | 2.5% | -3.9% | -4.6% | -17.2% | 2.1%[7.66 µM] | 25.1µM*
Cc1c(C(=O)NCc2nccs2)cnn1-c1ncc2c(n1)-c1ccccc1CC2 | / | 1.6% | / | / | / | /
CCn1c(SCC(=O)N2CCC(C)CC2)nnc1-c1ccc(S(=O)(=O)N2CCN(C)CC2)cc1 | 7.7% | -3.8% | 7.6% | ? | 10.5% | 31.6µM*
CCCC(=O)Nc1ccc(C(=O)N/N=C/c2ccc([N+](=O)[O-])o2)cc1 | -4.4% | -4.2% | -12.3% | 4.6% | -56.7% | 31.6µM*
CC(C)(C)Sc1ccc2nc3c(n2c1)CCCC3 | -0.6% | -2.0% | -2.1% | -6.8% | -39.6% | 15.8µM*
CCOc1ccc(N(CC(=O)Nc2cccc(C)c2C)S(=O)(=O)c2c(C)[nH]c(=O)[nH]c2=O)cc1 | 11.2µM* | -1.8% | -1.5% | -0.4% | -19.3% | -2.6%
CCCCn1cc2c(c1-c1ccc(Br)cc1)c(=O)n(C)c(=O)n2C | / | -3.2% | / | -11.9% | / | 4.1%
COc1ccc(N(C(=O)c2ccco2)S(=O)(=O)c2cc(OC)ccc2OC)cc1 | 8.3% | 39.8µM* | 2.1% | 5.8% | 6.4% | -0.3%
Brc1c(CSc2nc3ccccc3o2)nc2ncccn12 | -3.6% | 0.3% | 3.4% | -1.7% | -22.1% | 25.1µM*
CC(C)(C)NC(=O)c1nc2nc(-c3ccccc3)cc(C(F)(F)F)n2n1 | ? | -2.7% | 7.0% | -3.9% | 22.6% | 28.2µM*
N#CC1(C#N)C(c2ccccc2)OC23CCCCCC2C1(C#N)C(=N)O3 (stereo not drawn) | 17.4% | -1.3% | 5.6% | 207.4% | -18.6% | 31.6µM*
CCC1CCCCN1C(=O)COc1ccc2c3c(c(=O)oc2c1)CCC3 (stereo not drawn) | / | -2.1% | / | / | -1.3% | 28.2µM*
C(=Nc1ccc2ccccc2n1)c1ccccn1 | / | -3.2% | / | / | / | 4.7%
COc1cc(=O)n2c(c1C(=O)N(C)Cc1nonc1C)CCN(C(=O)c1ccc(C)c(C)c1)CC2 | / | -1.2% | / | / | / | /
O=C(COC(=O)c1cccc2ccccc12)Nc1ncc(C(F)(F)F)cc1Cl | 4.0% | -3.2% | -2.8% | ? | 12.6% | 35.5µM*
CCOC(=O)c1cc(C#N)c(NCc2ccccc2)nc1C | 1.9% | 1.0% | 12.6% | -13.5% | -0.3% | 31.6µM*
SMILES | N370S GC mod | Glioma ERSR ind | CBFb RUNX1 block | Anesthetic bind | Integrin act MD | ClpP mod
O=c1c2c(nc3c(-c4ccccc4)c[nH]n13)CCCC2 | -8.6% | 1.1% | 3.7% | -11.0% | -4.4% | ?
O=C(Nc1ncc2c(n1)-c1ccccc1OC2)c1ccc(Cl)cc1Cl | 14.3% | -2.6% | -0.8% | -13.4% | -3.4% | 35.5µM*
CCCCn1c(-c2ccco2)n[nH]c1=S | -0.4% | -0.7% | ? | -5.7% | -0.3% | 22.4µM*
Cc1cc(C)c(C#N)c(N2CCSCC2)n1 | 6.7% | -3.7% | -1.0% | -11.0% | -16.2% | 35.5µM*
COc1ccc2nc(C)c3cc(C)oc3c2c1 | -3.3% | -5.3% | 3.9% | -4.5% | 2.2% | -8.2%
Cn1ccc(C(=O)Nc2cccnc2Cl)n1 | 0.7% | 14.3% | / | -1.3% | 10µM* | -0.1%
CN(C)c1cc(NC(=O)CNC(C)(C)C)c(O)c2c1C[C@@H]1C[C@H]3[C@H](N(C)C)C(=O)C(C(N)=O)=C(O)[C@@]3(O)C(=O)C1=C2O | / | -2.3% | / | / | / | /
O=C(CN(c1ccccc1)S(=O)(=O)c1ccccc1)Nc1ccccc1C(=O)NCc1ccco1 | 2.5% | -4.9% | -2.4% | 0.8% | 20.7% | ?
Cc1nc(C)c(C(=O)N2CCc3c(cnc(C)c3CNC(=O)c3cncs3)C2)s1 | / | -4.5% | / | / | / | /
COC(=O)c1cc(NS(=O)(=O)c2ccc(NCc3cccnc3)c(N)c2)cc(C(=O)OC)c1 | -7.1% | -5.3% | -2.3% | -11.2% | 14.4% | -1.7%
O=C(O)c1c2c(nc3ccccc13)CCCC2 | / | -2.7% | / | / | / | -2.5%
Cc1ccc(N(CC(=O)Nc2ccc(Br)c(C)c2)S(=O)(=O)c2c(C)[nH]c(=O)[nH]c2=O)cc1 | 11.2µM* | -2.3% | / | 3.5% | 5.8% | -0.7%
CSC(=NNC(=O)c1ccc(O)cc1)SC | 13.9% | 1.9% | 2.2% | -12.8% | 3.8% | 28.2µM*
Cn1c(=O)c2c(n3cnnc13)-c1ccccc1CC21CCCC1 | -16.1% | -2.5% | 2.5% | 1.9% | -17.7% | -11.8%
CC(C)(C)c1ccc(Cn2cnc(-c3ccc([N+](=O)[O-])cc3)c2)cc1 | 7.3% | 2.7% | -28.4% | ? | -39.8% | 10µM*
